Data from PubChem BioAssay (EPA / NIEHS).
Inconclusive results are not listed. Active and inactive are the calls of the source. Rule for the calls: active = hit-call score of the fitted dose curve at least 0.9, where 1 is the maximum; inconclusive = response in the unintended direction; inactive = score below 0.9.

target: human Elastase, ELANE (gene 1991) (UniProt P08246); test: NVS_ENZ_hElastase: NovaScreen (NVS) Enzymatic Assay for human Elastase (AID 2283153)
How it was run: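 Cell-free elastase from human neutrophils, 1.5 h after dosing, activity read by absorbance. Primary screen in duplicate at 25 uM; hits (e.g., 30% inhibition) rerun in singleton concentration-response up to 50 uM, fitted versus DMSO.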

Chain of human Elastase, ELANE (gene 1991) (P08246 whole entry, looked up): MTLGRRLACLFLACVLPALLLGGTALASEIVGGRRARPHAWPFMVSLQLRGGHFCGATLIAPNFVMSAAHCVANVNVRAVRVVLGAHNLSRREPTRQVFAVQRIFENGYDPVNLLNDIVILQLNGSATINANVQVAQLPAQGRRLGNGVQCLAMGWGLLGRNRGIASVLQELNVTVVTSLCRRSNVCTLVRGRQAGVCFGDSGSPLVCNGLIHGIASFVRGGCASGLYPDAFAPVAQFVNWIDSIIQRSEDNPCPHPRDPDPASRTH

SMILES | outcome
CC1(C)C(C=C(Cl)Cl)C1C(=O)OC(C#N)c1ccc(F)c(Oc2ccccc2)c1 (stereo not given) | inactive
O=S(=O)(O)C(F)(F)C(F)(F)C(F)(F)C(F)(F)C(F)(F)C(F)(F)C(F)(F)C(F)(F)F | inactive
O=C(NC(=O)c1c(F)cccc1F)Nc1ccc(OC(F)(F)C(F)OC(F)(F)F)c(Cl)c1 (stereo not given) | inactive
Oc1cc(Cl)ccc1Oc1ccc(Cl)cc1Cl | inactive
O=C(O)C(F)(F)C(F)(F)C(F)(F)C(F)(F)C(F)(F)C(F)(F)C(F)(F)F | inactive
COP(=S)(OC)Oc1ccc([N+](=O)[O-])cc1 | inactive

target: human Ephrin type-B Receptor 1 (EphB1), EPHB1 (gene 2047) (UniProt P54762); test: NVS_ENZ_hEphB1: NovaScreen (NVS) Enzymatic Assay for human Ephrin type-B Receptor 1 (EphB1) (AID 2283154)
How it was run: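 Cell-free kinase assay with recombinant enzyme, fluorescent substrate and electrophoretic mobility-shift separation of substrate and product; read 1 h after dosing. Single-concentration duplicate screen at 25 uM; loss of signal versus DMSO baseline.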

Chain of human Ephrin type-B Receptor 1 (EphB1), EPHB1 (gene 2047) (P54762 whole entry, looked up): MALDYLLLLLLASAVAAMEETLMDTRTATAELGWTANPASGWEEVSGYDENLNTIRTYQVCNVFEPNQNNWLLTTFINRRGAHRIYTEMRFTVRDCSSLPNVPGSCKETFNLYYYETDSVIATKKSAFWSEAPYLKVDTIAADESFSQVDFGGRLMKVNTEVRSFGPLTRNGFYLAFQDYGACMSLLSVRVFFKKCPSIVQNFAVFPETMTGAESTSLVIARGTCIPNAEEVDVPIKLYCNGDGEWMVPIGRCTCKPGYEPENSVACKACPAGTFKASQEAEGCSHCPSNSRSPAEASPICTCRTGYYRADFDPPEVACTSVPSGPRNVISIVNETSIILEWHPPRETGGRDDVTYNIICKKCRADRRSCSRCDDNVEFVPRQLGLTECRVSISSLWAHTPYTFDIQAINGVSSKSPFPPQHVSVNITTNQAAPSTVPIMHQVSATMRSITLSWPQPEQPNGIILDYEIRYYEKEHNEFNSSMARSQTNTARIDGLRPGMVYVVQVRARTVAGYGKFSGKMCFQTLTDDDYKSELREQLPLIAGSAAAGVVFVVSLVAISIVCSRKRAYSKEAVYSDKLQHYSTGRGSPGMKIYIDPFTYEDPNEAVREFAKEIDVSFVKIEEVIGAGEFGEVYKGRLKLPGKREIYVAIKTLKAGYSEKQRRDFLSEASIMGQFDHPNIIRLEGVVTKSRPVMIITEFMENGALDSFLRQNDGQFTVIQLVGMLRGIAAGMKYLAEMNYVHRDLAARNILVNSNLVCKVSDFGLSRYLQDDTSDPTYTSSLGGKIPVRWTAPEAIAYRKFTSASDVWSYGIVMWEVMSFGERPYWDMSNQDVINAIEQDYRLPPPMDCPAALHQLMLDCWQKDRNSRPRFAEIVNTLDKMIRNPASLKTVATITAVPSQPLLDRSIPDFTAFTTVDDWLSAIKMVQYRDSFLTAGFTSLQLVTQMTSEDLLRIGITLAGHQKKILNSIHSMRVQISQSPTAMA

SMILES | outcome
CNC(=O)CSP(=S)(OC)OC | inactive
Oc1ccc(Cl)cc1Cc1ccccc1 | inactive
CC[C@H](C)[C@H]1O[C@]2(C=C[C@@H]1C)C[C@@H]1C[C@@H](C/C=C(\C)[C@@H](O[C@H]3C[C@H](OC)[C@@H](O[C@H]4C[C@H](OC)[C@@H](O)[C@H](C)O4)[C@H](C)O3)[C@@H](C)/C=C/C=C3\CO[C@@H]4[C@H](O)C(C)=C[C@@H](C(=O)O1)[C@]34O)O2 (tested in a mixture with another compound) | inactive
O=C(O)COc1ccc(Cl)cc1Cl | inactive
